Compound activity (PubChem BioAssay)
Many of the other results were omitted from the sample, so hits are more common in it than they were.
IL1B secr inh: inhibitors of inflammasome signaling (IL-1 beta secretion) | 360,000 tested, 4.7% active | activity change, % at 57.5 µM | AID 743279 | THP-1 LPS/ATP IL-1B secretion, AlphaLISA, 16 h; active compounds read low; in the data active = activity change below about -50%; inconclusive = mostly about -30% to -49%
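Secreted IL-1B measured by AlphaLISA bead assay after 16 h compound exposure of THP-1 cells; compounds (final up to 57.5 uM) added 1 h before LPS (250 ng/mL) and ATP (1.25 mM) stimulation; lower signal means less secretion.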
HT1080-NT tox: kills 2HG-producing HT-1080-NT fibrosarcoma cells. HT-1080-NT fibrosarcoma viability, CellTiter-Glo ATP luminescence, 48 h. Potency, µM (series often up to 46.1 µM), without a hit: at the top dose activity, negative = less viability, actives largely listed as cytotoxic. 360,000 tested, 1.6% active. AID 686970;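 also: NT is the 2HG producing partner of a matched IDH1 knockdown line; potency is read from the fitted curve at half-maximal effect; 0% = DMSO-treated cells and -100% = media-only wells without cells; nearly all actives have a fitted effect of over 55% in size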
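Compounds were tested in concentration-response format on HT-1080-NT cells for 48 hours at 37 degrees C. Cell viability came from CellTiter-Glo luminescence; curves were classified by r2, response magnitude and activity.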
DT40 TDP1 no CPT: qHTS for Inhibitors of human tyrosyl-DNA phosphodiesterase 1 (TDP1): qHTS in cells in absence of CPT | Potency, µM (series often up to 46.2 µM), for the others: at the top dose activity change, negative = growth inhibition, actives largely listed as inhibitors | DT40 Tdp1-/- hTDP1 cells, no CPT, ATP luminescence, 48 h | 420,000 tested, 15% active; also: potency is read from the fitted curve at half-maximal effect; nearly all actives have a fitted effect of over 55% in size
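Growth of hTDP1-complemented DT40 Tdp1-knockout cells is measured by ATP luminescence after at least 48 hr compound exposure at 37 °C, with DMSO substituting for the 20 nM CPT used in the parallel screen.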
DT40 TDP1 CPT: growth inhibition of DT40 Tdp1-/-;hTDP1 cells with camptothecin (screen for TDP1 inhibitors); Potency, µM (top dose mostly 46.2 µM), inactives show at the highest dose activity change, negative = growth inhibition, most hits filed as inhibitors; chicken DT40 Tdp1-/-;hTDP1 cells + 20 nM CPT, ATP luminescence, 48 h; 420,000 tested, 12% active; also: potency is read from the fitted curve at half-maximal effect; nearly all actives have a fitted effect of over 55% in size
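Cell growth measured by CellTiter-Glo luminescence after a minimum 48 h, 37 C compound exposure with 20 nM CPT in Tdp1-knockout DT40 cells stably expressing hTDP1, seeded 400/well; qHTS titration format.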
ALOX12 inh: ALOX12 (human) lipoxygenase inhibition | AID 1671190 | 580,000 tested, 1.1% active | P18054 | purified 12hLO, xylenol orange hydroperoxide absorbance | Potency, µM (series often up to 108 µM), for the others: top-dose activity change, negative = inhibition, usual class: inhibitors; also: potency is read from the fitted curve at half-maximal effect
Target sequence (P18054 whole entry, looked up): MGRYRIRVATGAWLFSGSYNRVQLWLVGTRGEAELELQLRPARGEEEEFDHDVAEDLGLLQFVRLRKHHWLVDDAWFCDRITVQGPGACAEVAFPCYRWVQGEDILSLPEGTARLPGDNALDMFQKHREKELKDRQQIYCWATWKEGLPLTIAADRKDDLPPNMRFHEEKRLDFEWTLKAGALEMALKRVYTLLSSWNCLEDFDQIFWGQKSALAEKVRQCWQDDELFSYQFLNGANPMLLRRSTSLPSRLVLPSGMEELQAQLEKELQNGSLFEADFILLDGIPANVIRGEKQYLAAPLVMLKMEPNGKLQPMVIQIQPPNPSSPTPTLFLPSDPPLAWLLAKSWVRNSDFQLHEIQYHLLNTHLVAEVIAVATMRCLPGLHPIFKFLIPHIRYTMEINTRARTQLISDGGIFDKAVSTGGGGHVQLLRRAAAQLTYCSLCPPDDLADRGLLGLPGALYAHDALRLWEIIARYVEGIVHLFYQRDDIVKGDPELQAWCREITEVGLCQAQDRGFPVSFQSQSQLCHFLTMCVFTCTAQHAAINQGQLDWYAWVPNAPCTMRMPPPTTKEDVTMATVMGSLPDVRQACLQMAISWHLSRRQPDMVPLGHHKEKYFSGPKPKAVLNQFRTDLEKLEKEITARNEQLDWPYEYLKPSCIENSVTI
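Hydroperoxide product was detected by ferrous iron/xylenol orange as the 573 to 405 nm absorbance ratio. Arachidonic acid at 40 uM (final) was turned over for 30 min at room temperature by 150 nM human 12hLO, pH 7.0 Hepes buffer, after 15 min compound preincubation.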
HT1080 IDH1KD tx: toxicity to HT-1080 IDH1 knockdown cells (counter line) | HT-1080 IDH1 knockdown viability, ATP luminescence, 48 h | Potency, µM (highest dose often 46.1 µM), without a hit: top-dose activity, negative = toxicity, usual class: cytotoxic | 360,000 tested, 2% active | AID 686971;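 also: potency is read from the fitted curve at half-maximal effect; 0% = DMSO wells and -100% = cell-free medium wells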
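CellTiter-Glo luminescence after 48 h compound exposure at 37 degrees C of IDH1-knockdown HT-1080 cells in 5% FBS RPMI. %Activity scaled between DMSO wells and cell-free media wells, with curves fitted and assigned curve classes.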
* marks the source's active call; other numbers are inactive results; ? = inconclusive; . = no result shown; [ ] = dose if it differs, or a comment. Unless noted, calls follow the shape of the dose curve; as a rule, active = well fitted curve in the direction sought with a large enough effect; inconclusive = small, poorly fitted or top-dose-only effect, or another doubt; inactive = no such curve, though single readings can be large; an effect the other way counts as inactive or inconclusive. Unless noted, % is scaled to controls: 0 for no effect and ±100 for the full control effect.

SMILES	IL1B secr inh	HT1080-NT tox	DT40 TDP1 no CPT	DT40 TDP1 CPT	ALOX12 inh	HT1080 IDH1KD tx
CC(c1ccccc1)N1Cc2cc(NC(=O)c3ccccc3)ccc2OCC1=O (configuration not stated)	.	.	.	.	25.1%	.
O=C(CN1CCN(S(=O)(=O)c2ccc3ccccc3c2)CC1)Nc1ccc2c(c1)CCC2	2.5	0.8%	?	23.1µM*	2.5%	9.8%
CCC(c1nnnn1-c1ccc2c(c1)OCCO2)N1CCN(c2ccc(F)cc2)CC1 (configuration not stated)	-9.0	-12.4%	16.4µM*	14.6µM*	.	?
CCOCCCNc1nc2ccccc2n2c(CC)nnc12	.	.	?	?	-0.8%	.
COc1ccccc1CNC[C@H]1O[C@H](Cc2cc(-c3ccccc3)on2)CC[C@@H]1O	.	.	.	.	33.5%[176 µM]	.
CCOC(=O)c1sc2nc(C(C)N3CCCCC3)[nH]c(=O)c2c1C (configuration not stated)	.	.	.	.	4.5%	.
O=C(CCl)c1ccc(Cc2ncc(C(F)(F)F)cc2Cl)s1	-103.9*	-18.8%	5.17µM*	3.26µM*	?	-12.5%
Cn1c(=O)c2c(-c3ccc(Cl)cc3)n(Cc3ccccc3)cc2n(C)c1=O	.	.	.	.	-15.6%	.
Cn1ccnc1C(=O)N1CCC(Oc2cccc(F)c2)C1 (configuration not stated)	.	.	.	.	22.6%	.
COCCN1C2=C(C(=O)CC(C)(C)C2)C(c2cccc(O)c2)C2=C1CC(C)(C)CC2=O	.	.	.	.	-7.9%	.
Cc1cccc(NC(=S)N(Cc2ccc(Cl)cc2)Cc2ccc(C(=O)O)cc2)c1	-5.6	-1.1%	-18.0%	18.0%	0.0%	-11.6%
CCOC(=O)[C@H]1[C@H]2COc3ccc(OC)cc3[C@@H]2N2C(=O)c3cc(OC)c(OC)cc3NC(=O)[C@@]12C	-54.6*	3.0%	-66.1%	-34.9%	-9.8%	-17.2%
c1ccc2c(c1)CCN(c1ncnc3nc[nH]c13)C2	24.6	14.6%	?	?	-20.0%	10.7%
COc1ccc(C(=O)NC(=S)NCc2cccnc2)cc1OC	11.2	-6.9%	?	-20.8%	?	-13.9%
Cc1cc(N2CCCC2)nc2ccc(NC(=S)NC(C)C)cc12	-15.1	4.2%	16.4µM*	?	-7.2%	9.7%
CCn1c(/C=C/c2c[nH]c3ccccc23)nc2ccccc2c1=O	34.8	?	3.26µM*	?	-21.7%	-17.2%
Cc1cc(N2CCN(C(C(=O)NC3CCCC3)C(C)(C)C)CC2)c2ccccc2n1 (configuration not stated)	-7.2	?	11.6µM*	?	-27.1%	?
COc1ccccc1NC(=O)c1ccc(-n2ccnc2)c([N+](=O)[O-])c1	-0.1	16.4%	-23.1%	-8.2%	27.5%	20.8%
O=C1CCC/C(=N/Nc2ccc(Cl)cc2)C1	3.1	-14.2%	7.31µM*	16.4µM*	?	-18.0%
O=C(CN1CCN(C(=O)c2ccc(OCC(F)(F)F)nc2)CC1)Nc1ccc(F)cc1	.	.	.	.	18.8%	.
O=C(Cn1c(=O)n(CC2CCC(C(=O)NCCc3ccccc3)CC2)c(=O)c2ccccc21)Nc1ccccc1 (configuration not stated)	.	.	-5.3%	-19.7%	-10.9%	.
C=CCN(CCC(=O)NC(N)=O)Cc1ccccc1	.	.	.	.	53.2%	.
CC(=O)c1sc(N/N=C\c2ccccc2O)nc1C	-74.2*	?	0.92µM*	1.03µM*	-5.3%	?
O=C(N/N=C/c1cccc(I)c1)c1cccs1	.	.	.	.	18.7%	.
Cc1nc(CCN2C(=O)c3ccccc3C2=O)n[nH]1	-3.9	9.2%	23.1µM*	?	71.3%	4.6%
SMILES	IL1B secr inh	HT1080-NT tox	DT40 TDP1 no CPT	DT40 TDP1 CPT	ALOX12 inh	HT1080 IDH1KD tx
OCCCNc1cc(-c2ccnc(Nc3cccc(Cl)c3)n2)ccn1	-108.3*	-44.9%	0.164µM*	0.146µM*	4.9%	?
O=C1CN(C(=O)c2ccccc2[N+](=O)[O-])C(c2ccccc2)c2cc(Br)ccc2N1 (configuration not stated)	25.2	-12.7%	?	20.6µM*	0.0%	-8.5%
CC(=O)Nc1ccc(S(=O)(=O)NCc2ccc(C(=O)NCCN(C)Cc3ccccc3)cc2)cc1	-8.1	-15.3%	-28.8%	-28.6%	8.5%	-10.1%
CCOc1ccc(CCNC(=O)c2nn(C)c3c2CS(=O)(=O)c2ccccc2-3)cc1OCC	?	10.8%	?	23.1µM*	4.5%	-0.4%
Cc1cc(C(=O)N2CCCC(CCc3c(F)cccc3F)C2)nc(C)n1 (configuration not stated)	.	.	.	.	18.5%	.
COc1ccc(-c2cc(C(F)(F)F)nc(S(=O)(=O)CCCC(=O)Nc3ccccc3C(F)(F)F)n2)cc1OC	.	.	2.06µM*	1.16µM*	?	.
O=C(Nc1ccccc1Cl)c1c2c(nc3ccccc13)CCCC2	.	.	.	.	3.2%	.
C=CCC[C@@H](CCCCC)OC(=O)/C=C/[C@H](O)[C@@H](O)C[C@H](O)CC=C	-54.8*	?	?	?	-25.1%	-27.4%
CCc1cccc(NC(=O)Cn2c(=O)n(CC3CCC(C(=O)NCCc4ccccc4)CC3)c(=O)c3ccccc32)c1 (configuration not stated)	.	.	13µM*	20.6µM*	-21.0%	.
O=C(c1cccnc1)N1CCC2(CC1)CC(N(Cc1ccc(F)cc1)C1CC1)CCO2 (configuration not stated)	.	.	.	.	31.9%	.
COc1ccc(Nc2nc(N)c(C(=O)c3ccc(OC)cc3)s2)cc1	-74.3*	?	1.64µM*	1.64µM*	108.8%	?
CCCc1noc(-c2cccn3c(CNC(=O)c4cc(C)ccc4C)nnc23)n1	.	.	.	.	32.4%	.
O=C1c2ccccc2C(=O)N1c1ncc(Cc2ccc(Cl)cc2)s1	15.1	7.2%	?	18.4µM*	-2.0%	-4.9%
COC(=O)CCCC1=CC2=CC(=O)C(C)(OC(=O)c3cccs3)C(=O)C2=CN1c1ccccc1 (configuration not stated)	10.4	8.2%	-21.3%	-18.4%	-46.8%	6.8%
CC1(c2cccc(Br)c2)NC(=O)N(CC(=O)NC2CCCCC2)C1=O (configuration not stated)	13.9	-0.9%	0.1%	-0.7%	?	-1.3%
O=C(c1ccccc1)N(Cc1ccc(F)cc1)Cc1nc2ccccc2c(=O)[nH]1	21.1	7.08µM*	-26.6%	?	26.6%	6.31µM*
CC(=O)Nc1ccc(SCCN2CC[C@@H](C(C)(C)C)CCC2=O)cc1	-18.1	0.6%	12.6µM*	?	-63.6%	9.3%
